Results on one molecule are retold here after the supplement of paper PMC8728848.

Holding throughout (experiment): glycan array binding signal (z-score within array); higher = stronger binding
Common to all, as to settings: glycan notation: IUPAC condensed, linker removed

For assay [1], the target named is Neu5Ac(a2-3)Gal(b1-4)GlcNAc(b1-2)Man(a1-3)[Neu5Ac(a2-3)Gal(b1-4)GlcNAc(b1-2)Man(a1-6)]Man(b1-4)GlcNAc(b1-4)GlcNAc. A digest of the protocol: (§1)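 Columns mapping to the same glycan were averaged after glycan names were converted to IUPAC-condensed notation. The data come from 3228 arrays in the Consortium for Functional Glycomics database, limited to those with an available protein sequence. Binding is reported as a within-array Z-score averaged across arrays of one protein sequence and across linkers.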

In assay [2] the target is Neu5Ac(a2-3)Gal(b1-4)GlcNAc(b1-2)[Neu5Ac(a2-3)Gal(b1-4)GlcNAc(b1-6)]Man(a1-6)[Neu5Ac(a2-3)Gal(b1-4)GlcNAc(b1-2)Man(a1-3)][GlcNAc(b1-4)]Man(b1-4)GlcNAc(b1-4)GlcNAc. A digest of the protocol: as §1
The target of assay [3] is Neu5Ac(a2-3)Gal(b1-4)GlcNAc(b1-3)GalNAc. A digest of the protocol:
as §1

The target in assay [4] is Neu5Ac(a2-3)Gal(b1-4)GlcNAc(b1-3)[Neu5Ac(a2-3)Gal(b1-4)GlcNAc(b1-6)]GalNAc. A digest of the protocol: as §1
Assay [5] concerns the target Neu5Ac(a2-3)Gal(b1-4)GlcNAc(b1-6)[Gal(b1-3)]GalNAc. A digest of the protocol:
as §1

Assay [6] concerns the target Neu5Ac(a2-3)Gal(b1-4)[Fuc(a1-3)]GlcNAc(b1-3)Gal. A digest of the protocol: as §1
Assay [7] concerns the target Neu5Ac(a2-6)Gal(b1-4)GlcNAc(b1-2)Man(a1-3)[Neu5Ac(a2-6)Gal(b1-4)GlcNAc(b1-2)Man(a1-6)]Man(b1-4)GlcNAc(b1-4)GlcNAc. A digest of the protocol: as §1
The target of assay [8] is Neu5Ac(a2-6)Gal(b1-4)GlcNAc(b1-3)Gal(b1-4)GlcNAc(b1-3)Gal(b1-4)GlcNAc(b1-2)Man(a1-3)[Neu5Ac(a2-6)Gal(b1-4)GlcNAc(b1-3)Gal(b1-4)GlcNAc(b1-3)Gal(b1-4)GlcNAc(b1-2)Man(a1-6)]GalNAc. A digest of the protocol:
as §1

In assay [9] the target is Neu5Ac(a2-6)Gal(b1-4)GlcNAc(b1-3)Gal(b1-4)GlcNAc(b1-3)GalNAc. A digest of the protocol:
as §1

Assay [10] concerns the target Neu5Ac(a2-6)Gal(b1-4)GlcNAc(b1-3)Gal(b1-4)[Fuc(a1-3)]GlcNAc(b1-3)Gal(b1-4)[Fuc(a1-3)]GlcNAc. A digest of the protocol: as §1
Assay [11] deals with Neu5Ac(b2-6)GalNAc. A digest of the protocol: as §1
The target in assay [12] is Neu5Gc(a2-8)Neu5Gc(a2-3)Gal(b1-4)GlcNAc. A digest of the protocol: as §1

Shown is part of a subset that was picked to be rich in the strongest signals.

B1: Pwp7 (Candida glabrata) (protein)
chain: MGSSHHHHHHSSGLVPRGSHMASKNPVDFPNLCQYPNLDGAVAGFDTEIYNADPSILINFSLWPILQFPKEWHKTIGRAITTQTNFKLPASDTTLFGVSIPTQNILIEFRGYFIPPKSGTYTFALYLTDDGSAMFLGNDAAFPCGNITSWSNPTNDQVSVSDYDPKKKTLTVYMVAGVAYPLRIAYYNREKGGSLTASFVDPDGLTHSDWNGYIWTLPSCDNCKYS
For B1, the “glycan array binding signal (z-score)” value is 0.472 in assay [1]; 10.8 in assay [2]; -0.11 in [3]; 2.25 in assay [4]; -0.55 in assay [5]; -0.216 in assay [6]. Besides, the “glycan array binding signal (z-score)” value in [7] is 0.696; in assay [8], 3.78; in [9], 0.805; in [10] it was -0.43; in assay [11] it was -0.387; in assay [12], -0.224.
